Data published in PubChem BioAssay.
For some assays here: Measured potencies and affinities stand elsewhere. Active and inactive are the calls of the source. Unless noted, the rule behind the calls is not given here.

How the values were obtained:
[1] = antimalarial activity against Dd2 strain (AID 2302;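 active = growth inhibition above 50% at the single 2 µM test dose, taken to imply half-maximal potency below 2 µM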;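 note: 0% = DMSO untreated growth and 100% = chloroquine plus artemisinin killed control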); conditions: P. falciparum Dd2 in RBCs, LDH growth readout, 72 h; at 2 µM; stronger effect = higher value
[2] = human hepatoma cell viability loss – ATP luminescence, cytotoxicity control for P. falciparum antimalarial project, primary screen (AID 2303;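 active = inhibition above 50%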;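 note: 0% = DMSO wells and 100% = digitonin-killed cells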); conditions: HepG2 viability, 24-48 h, at 10 µM, stronger effect = higher value
[3] = molecular target: L-lactate dehydrogenase (Plasmodium falciparum (isolate CDC / Honduras)) (UniProt Q27743); test: PfLDH activity inhibition – cell lysate, 3D7 strain, counter-screen for P. falciparum growth inhibition project (AID 2304);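 note: 0% = vehicle and 100% = reference inhibitor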; conditions: P. falciparum 3D7 crude extract, LDH APAD/NBT absorbance; at 2 µM; stronger effect = higher value
Chain of L-lactate dehydrogenase (Plasmodium falciparum (isolate CDC / Honduras)) (Q27743 whole entry, looked up): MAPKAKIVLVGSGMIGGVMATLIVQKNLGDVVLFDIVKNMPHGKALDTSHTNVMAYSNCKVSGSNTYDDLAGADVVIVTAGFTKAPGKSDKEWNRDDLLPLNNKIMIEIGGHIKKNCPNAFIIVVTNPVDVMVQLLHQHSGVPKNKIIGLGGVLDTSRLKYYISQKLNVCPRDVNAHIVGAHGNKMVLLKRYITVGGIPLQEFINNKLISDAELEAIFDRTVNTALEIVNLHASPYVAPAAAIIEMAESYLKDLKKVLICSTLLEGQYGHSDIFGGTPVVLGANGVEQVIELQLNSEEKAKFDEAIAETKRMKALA

[4] = inhibition of 3D7 malaria parasite growth – strain 3D7 (AID 2306);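 note: 0% = DMSO wells and 100% = chloroquine plus artemisinin control wells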; conditions: P. falciparum 3D7 erythrocytic growth, LDH absorbance, 72 h; at 2 µM; stronger effect = higher value
[5] = molecular target: Calcium-dependent protein kinase 1 (Plasmodium falciparum (isolate 3D7)) (UniProt P62344); test: PfCDPK1 kinase inhibitors, biochemical, TCAMS library (AID 1159585; cut-off not given, nearly all actives have IC50 up to about 0.98 µM;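 note: inhibitors leave more ATP so luminescence rises with inhibition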); conditions: recombinant PfCDPK1, Kinase-Glo ATP depletion luminescence
Chain of Calcium-dependent protein kinase 1 (Plasmodium falciparum (isolate 3D7)) (P62344 whole entry, looked up): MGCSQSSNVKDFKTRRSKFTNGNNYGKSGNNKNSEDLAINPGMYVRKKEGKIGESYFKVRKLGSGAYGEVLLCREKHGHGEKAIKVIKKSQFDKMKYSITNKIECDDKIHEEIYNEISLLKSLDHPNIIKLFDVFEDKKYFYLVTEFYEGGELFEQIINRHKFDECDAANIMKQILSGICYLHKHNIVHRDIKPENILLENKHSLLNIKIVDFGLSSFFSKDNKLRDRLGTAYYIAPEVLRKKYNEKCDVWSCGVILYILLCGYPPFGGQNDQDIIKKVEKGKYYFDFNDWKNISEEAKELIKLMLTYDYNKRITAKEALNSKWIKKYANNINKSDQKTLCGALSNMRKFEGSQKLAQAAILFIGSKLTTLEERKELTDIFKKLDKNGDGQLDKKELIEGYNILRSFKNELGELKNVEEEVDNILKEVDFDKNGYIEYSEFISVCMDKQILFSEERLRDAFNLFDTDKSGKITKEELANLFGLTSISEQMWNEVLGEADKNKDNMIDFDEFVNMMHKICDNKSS

[6] = molecular target: Plasmodium falciparum protein kinase 6 (PK6, PF3D7_1337100) (UniProt Q8IDW1); test: PfPK6 kinase inhibitors, biochemical, TCAMS library (AID 1159586); conditions: recombinant PfPK6, Kinase-Glo ATP depletion luminescence
Chain of Plasmodium falciparum protein kinase 6 (PK6, PF3D7_1337100) (Q8IDW1 1-305): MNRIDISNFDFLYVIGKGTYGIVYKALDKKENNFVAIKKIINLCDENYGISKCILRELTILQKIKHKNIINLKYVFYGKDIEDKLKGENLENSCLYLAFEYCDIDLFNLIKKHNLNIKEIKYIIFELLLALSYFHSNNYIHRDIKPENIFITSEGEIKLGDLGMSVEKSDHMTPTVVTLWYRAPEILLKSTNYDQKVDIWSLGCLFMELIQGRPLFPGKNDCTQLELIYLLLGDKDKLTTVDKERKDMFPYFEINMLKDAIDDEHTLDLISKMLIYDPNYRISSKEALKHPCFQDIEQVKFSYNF

[7] = molecular target: Protein kinase 7 (PK7), Plasmodium falciparum 3D7 (PF3D7_0213400) (UniProt Q7YTF7); test: inhibition of Plasmodium PK7 catalytic activity – biochemical, TCAMS antimalarial set, Kinase-Glo luminescence (AID 1159587); conditions: recombinant PfPK7, Kinase-Glo ATP depletion luminescence
Chain of Protein kinase 7 (PK7), Plasmodium falciparum 3D7 (PF3D7_0213400) (Q7YTF7 1-343): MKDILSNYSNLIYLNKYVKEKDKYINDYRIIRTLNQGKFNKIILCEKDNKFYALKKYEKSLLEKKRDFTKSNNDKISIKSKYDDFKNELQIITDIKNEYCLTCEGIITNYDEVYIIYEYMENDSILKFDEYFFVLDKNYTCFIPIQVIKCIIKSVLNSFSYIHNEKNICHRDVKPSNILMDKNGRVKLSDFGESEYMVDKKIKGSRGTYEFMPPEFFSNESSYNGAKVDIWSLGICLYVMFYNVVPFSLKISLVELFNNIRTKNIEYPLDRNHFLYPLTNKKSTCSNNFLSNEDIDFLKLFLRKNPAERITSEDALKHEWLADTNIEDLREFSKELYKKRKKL

[8] = molecular target: Calcium-dependent protein kinase 4 (Plasmodium falciparum (isolate 3D7)) (UniProt Q8IBS5); test: PfCDPK4 kinase inhibitors, biochemical, TCAMS library (AID 1159588; cut-off not given, nearly all actives have IC50 up to about 0.91 µM); conditions: recombinant PfCDPK4, Kinase-Glo ATP depletion luminescence
Chain of Calcium-dependent protein kinase 4 (Plasmodium falciparum (isolate 3D7)) (Q8IBS5 whole entry, looked up): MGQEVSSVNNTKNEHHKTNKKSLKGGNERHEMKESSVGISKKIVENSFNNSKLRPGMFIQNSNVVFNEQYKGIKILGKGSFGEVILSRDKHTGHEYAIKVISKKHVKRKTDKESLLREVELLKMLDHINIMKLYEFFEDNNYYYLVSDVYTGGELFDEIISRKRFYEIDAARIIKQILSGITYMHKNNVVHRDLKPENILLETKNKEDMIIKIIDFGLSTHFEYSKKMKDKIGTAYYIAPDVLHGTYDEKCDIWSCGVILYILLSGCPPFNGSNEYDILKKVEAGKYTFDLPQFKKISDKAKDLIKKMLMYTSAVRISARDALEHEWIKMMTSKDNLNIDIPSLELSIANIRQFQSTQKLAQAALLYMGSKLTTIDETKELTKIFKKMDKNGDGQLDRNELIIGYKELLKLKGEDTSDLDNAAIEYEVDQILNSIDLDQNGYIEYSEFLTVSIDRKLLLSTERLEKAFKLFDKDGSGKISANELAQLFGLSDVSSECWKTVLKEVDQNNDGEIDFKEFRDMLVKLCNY

COc1ccc2nc3cc(Cl)ccc3c(Nc3ccc(Sc4ccc(Nc5c6ccc(Cl)cc6nc6ccc(OC)cc56)cc4)cc3)c2c1
inactive: inhibition [2] 1% | inhibition [3] -4% | outcome [5] | outcome [6] | outcome [7] | outcome [8]
active: growth inhibition [1] 94% | growth inhibition [4] 92%

COc1cc(CCCOc2c(N)nc(N)nc2N)cc(OC)c1OC
active: growth inhibition [4] 88%
inactive: growth inhibition [1] 0% | inhibition [2] 8% | inhibition [3] 2% | outcome [5] | outcome [6] | outcome [7] | outcome [8]

N#Cc1cccc(NC(=O)Nc2cccc(-c3cccc(-c4nc5ccccc5[nH]4)c3)c2)c1
active: growth inhibition [1] 96% | growth inhibition [4] 100%
inactive: inhibition [2] 46% | inhibition [3] 3% | outcome [5] | outcome [6] | outcome [7] | outcome [8]

c1ccc2[nH]c(-c3ccc(-c4ccc(CN5CCCCC5)cc4)cc3)nc2c1
inactive: inhibition [2] 27% | inhibition [3] 2% | outcome [5] | outcome [6] | outcome [7] | outcome [8]
active: growth inhibition [1] 100% | growth inhibition [4] 99%

CC(=O)c1ccc(N2CCN(C(=O)Nc3ccc(Cl)cc3)CC2)cc1
active: growth inhibition [4] 97%
inactive: growth inhibition [1] 0% | inhibition [2] 4% | inhibition [3] 0% | outcome [5] | outcome [6] | outcome [7] | outcome [8]

O=C(c1cc(C(=O)Nc2ccccc2)c(=O)n(-c2ccccc2)c1)c1cc(Cl)ccc1O
inactive: inhibition [2] 9% | inhibition [3] -1% | outcome [5] | outcome [6] | outcome [7] | outcome [8]
active: growth inhibition [1] 95% | growth inhibition [4] 100%

CCN(c1ccccc1)S(=O)(=O)c1ccc(NC(=O)c2cc(-c3cc(C)ccc3O)n[nH]2)cc1
inactive: inhibition [2] 49% | inhibition [3] -3% | outcome [5] | outcome [6] | outcome [7] | outcome [8]
active: growth inhibition [1] 55% | growth inhibition [4] 99%

CCOc1cc(C(=O)NCc2cc(Cl)cc(Cl)c2)ccc1-c1nc2ccc(Cl)cc2[nH]1
inactive: growth inhibition [1] 5% | inhibition [2] 1% | inhibition [3] -3% | outcome [5] | outcome [6] | outcome [7] | outcome [8]
active: growth inhibition [4] 101%

CC(C)CN1CCN(CCNc2c3ccccc3nc3ccccc23)CC1
active: growth inhibition [1] 79% | growth inhibition [4] 97%
inactive: inhibition [2] 26% | inhibition [3] 0% | outcome [5] | outcome [6] | outcome [7] | outcome [8]

Cc1cccc2[nH]c(-c3ccc(-c4ccc(C(=O)NCCc5cn(C)cn5)cc4)s3)nc12
inactive: growth inhibition [1] 8% | inhibition [2] -6% | inhibition [3] -2% | outcome [5] | outcome [6] | outcome [7] | outcome [8]
active: growth inhibition [4] 88%

O=C(NC1CC1)c1ccc(N2CCCC(COc3ccccc3F)C2)nc1 (stereo not given)
active: growth inhibition [1] 92% | growth inhibition [4] 87%
inactive: inhibition [2] 8% | inhibition [3] -2% | outcome [5] | outcome [6] | outcome [7] | outcome [8]

Cn1cnc(CCNC(=O)c2ccc(-c3cccc(-c4nc5ccccc5[nH]4)c3)cc2)c1
active: growth inhibition [4] 93%
inactive: growth inhibition [1] 14% | inhibition [2] 1% | inhibition [3] 2% | outcome [5] | outcome [6] | outcome [7] | outcome [8]

Cc1ccc(-c2cc(C(=O)Nc3ccc(S(=O)(=O)N4CCCCC4C)cc3)[nH]n2)c(O)c1 (stereo not given)
active: growth inhibition [1] 99% | growth inhibition [4] 100%
inactive: inhibition [2] 37% | inhibition [3] 0% | outcome [5] | outcome [6] | outcome [7] | outcome [8]

CCCCCC(C)(C)NC[C@@H](O)[C@H](Cc1ccccc1)NC(=O)c1cc(NCC)cc(N2CCCC2=O)c1
inactive: inhibition [2] 9% | inhibition [3] -5% | outcome [5] | outcome [6] | outcome [7] | outcome [8]
active: growth inhibition [1] 97% | growth inhibition [4] 99%

O=C(C(=O)c1ccc(Nc2ccnc3cc(-c4ccccn4)ccc23)cc1)c1ccccc1
inactive: growth inhibition [1] 34% | inhibition [2] 22% | inhibition [3] -4% | outcome [5] | outcome [6] | outcome [7] | outcome [8]
active: growth inhibition [4] 93%

COc1ccc(S(=O)(=O)NC2CCN(c3ccnc4cc(Cl)ccc34)C2)cc1 (stereo not given)
inactive: inhibition [2] 12% | inhibition [3] -2% | outcome [5] | outcome [6] | outcome [7] | outcome [8]
active: growth inhibition [1] 86% | growth inhibition [4] 100%

COc1ccc2nc3cc(Cl)ccc3c(NCCN3CCN(C)CC3)c2c1
active: growth inhibition [1] 99% | growth inhibition [4] 100%
inactive: inhibition [2] 29% | inhibition [3] 2% | outcome [5] | outcome [6] | outcome [7] | outcome [8]

CC(=O)c1ccc(N2C(=O)C3C(Cc4ccc(OC(C)(C)C)cc4)NC4(C(=O)N(Cc5ccc(C(C)(C)C)cc5)c5ccccc54)C3C2=O)cc1 (stereo not given)
active: growth inhibition [1] 81% | growth inhibition [4] 86%
inactive: inhibition [2] 13% | inhibition [3] 4% | outcome [5] | outcome [6] | outcome [7] | outcome [8]

O=C(/C=C/c1ccc(-c2ccccc2)cc1)NCCCCCN1CCC(c2c[nH]c3ccccc23)CC1
inactive: growth inhibition [1] 23% | inhibition [3] 6% | outcome [5] | outcome [6] | outcome [7] | outcome [8]
active: inhibition [2] 91% | growth inhibition [4] 97%

O=C(Nc1ccc(Cn2nc(Cl)c(N3CCCNCC3)cc2=O)cc1)Nc1ccc(-c2ccccc2)cc1
active: inhibition [2] 89% | growth inhibition [4] 87%
inactive: growth inhibition [1] 36% | inhibition [3] 1% | outcome [5] | outcome [6] | outcome [7] | outcome [8]

CCCOc1cc(OCCC)cc(-c2cc(=O)c3ccccc3[nH]2)c1
inactive: inhibition [2] 33% | inhibition [3] -2% | outcome [5] | outcome [6] | outcome [7] | outcome [8]
active: growth inhibition [1] 96% | growth inhibition [4] 99%

COc1ccc(NC(=O)c2ccc(-c3ccc(-c4cccnc4)cc3)c(C)c2)cc1OCCN(C)C
active: growth inhibition [1] 73% | growth inhibition [4] 99%
inactive: inhibition [2] 24% | inhibition [3] 0% | outcome [5] | outcome [6] | outcome [7] | outcome [8]

Cc1cnc(N2CCN(CCCN3CCCC3)CC2)nc1Oc1ccc(-n2ccnc2)cc1
inactive: inhibition [2] 12% | inhibition [3] 4% | outcome [5] | outcome [6] | outcome [7] | outcome [8]
active: growth inhibition [1] 82% | growth inhibition [4] 99%

Cc1nc(C)c(CC(=O)Nc2cccc(-c3cccc(-c4nc5ccc(C(F)(F)F)cc5[nH]4)c3)c2)s1
active: growth inhibition [4] 95%
inactive: growth inhibition [1] 30% | inhibition [2] 49% | inhibition [3] -4% | outcome [5] | outcome [6] | outcome [7] | outcome [8]

O=c1cc(NCCCNCc2ccc3c(c2)OC(F)(F)O3)[nH]c2ccccc12
active: growth inhibition [1] 94% | growth inhibition [4] 100%
inactive: inhibition [2] -9% | inhibition [3] -6% | outcome [5] | outcome [6] | outcome [7] | outcome [8]

CCC(C)c1ccc(O)c(NC(=O)c2cncc(Br)c2)c1 (stereo not given)
active: growth inhibition [4] 100%
inactive: growth inhibition [1] 16% | inhibition [2] -13% | inhibition [3] -4% | outcome [5] | outcome [6] | outcome [7] | outcome [8]

CC(=O)c1ccc(-c2ccccc2)s1
active: growth inhibition [4] 92%
inactive: growth inhibition [1] 2% | inhibition [2] -2% | inhibition [3] 8% | outcome [5] | outcome [6] | outcome [7] | outcome [8]

Clc1ccc(CNc2nc(NCCc3cnc[nH]3)nc(NC3CCCCC3)n2)cc1
inactive: growth inhibition [1] 1% | inhibition [2] -5% | inhibition [3] -3% | outcome [5] | outcome [6] | outcome [7] | outcome [8]
active: growth inhibition [4] 100%

CCOC(=O)c1c(CCc2ccc(C(F)(F)F)cc2)nc2c(c1-c1ccc(C(=O)N[C@@H](C)c3ccncc3)cc1)C(=O)N1CCC[C@@H]21
active: growth inhibition [1] 68% | growth inhibition [4] 85%
inactive: inhibition [2] -3% | inhibition [3] -2% | outcome [5] | outcome [6] | outcome [7] | outcome [8]

Cc1[nH]c(C)c(-c2ccc(-c3ccccc3F)nc2)c(=O)c1Br
inactive: inhibition [2] 2% | inhibition [3] -3% | outcome [5] | outcome [6] | outcome [7] | outcome [8]
active: growth inhibition [1] 97% | growth inhibition [4] 97%

O=C(CC(=O)C(F)(F)F)c1ccc2c(c1)OCO2
inactive: growth inhibition [1] 0% | inhibition [2] 44% | inhibition [3] 0% | outcome [5] | outcome [6] | outcome [7] | outcome [8]
active: growth inhibition [4] 96%

CCOc1cc(CNCCCCCCNCc2cc(OCC)c(OCC)c3ccccc23)c2ccccc2c1OCC
inactive: inhibition [3] 2% | outcome [5] | outcome [6] | outcome [7] | outcome [8]
active: growth inhibition [1] 99% | inhibition [2] 100% | growth inhibition [4] 101%

O=C(Nc1ccccc1F)N(CCCn1ccnc1)Cc1csc(-c2ccc(CNCc3ccccc3)cc2)n1
active: growth inhibition [4] 93%
inactive: growth inhibition [1] 26% | inhibition [2] 24% | inhibition [3] 2% | outcome [5] | outcome [6] | outcome [7] | outcome [8]

Brc1ccsc1-c1nc(NCCC(c2ccccc2)c2ccccc2)no1
inactive: inhibition [2] 17% | inhibition [3] -5% | outcome [5] | outcome [6] | outcome [7] | outcome [8]
active: growth inhibition [1] 81% | growth inhibition [4] 94%

CCN(CC)CCOc1c(Cl)cc(Cl)cc1CNCCCNc1cc(=O)c2ccccc2[nH]1
active: growth inhibition [4] 97%
inactive: growth inhibition [1] 6% | inhibition [2] 11% | inhibition [3] -1% | outcome [5] | outcome [6] | outcome [7] | outcome [8]

Cn1ccnc1Sc1ncccc1[N+](=O)[O-]
active: growth inhibition [4] 96%
inactive: growth inhibition [1] 2% | inhibition [2] 0% | inhibition [3] -3% | outcome [5] | outcome [6] | outcome [7] | outcome [8]

COc1cccc(CN2CCCC(COC(c3ccc(F)cc3)c3ccc(F)cc3)C2)c1O (stereo not given)
inactive: inhibition [2] 24% | inhibition [3] 4% | outcome [5] | outcome [6] | outcome [7] | outcome [8]
active: growth inhibition [1] 100% | growth inhibition [4] 98%

Cc1cccc(-c2nc3[nH]c(=O)cc(NC(=O)C(C)C)n3n2)c1
active: growth inhibition [1] 93% | growth inhibition [4] 96%
inactive: inhibition [2] -12% | inhibition [3] 0% | outcome [5] | outcome [6] | outcome [7] | outcome [8]

Cc1cccc(NC(=S)NC2CCN(CCCCCNC(=O)/C=C/c3ccc(Cl)c(Cl)c3)CC2)c1
active: growth inhibition [4] 97%
inactive: growth inhibition [1] 19% | inhibition [2] 14% | inhibition [3] 4% | outcome [5] | outcome [6] | outcome [7] | outcome [8]

COC(=O)c1cccc(CNCc2ccc(-c3ccc(-c4nc5c(C)cccc5[nH]4)cc3)cc2)c1
inactive: inhibition [2] 17% | inhibition [3] 3% | outcome [5] | outcome [6] | outcome [7] | outcome [8]
active: growth inhibition [1] 86% | growth inhibition [4] 102%
